Data reported in PubChem BioAssay AID1159580 (chemical genetic matrix, 2015).
“And” between values parts separate entries of the source, which are not always exact repeats. Identical values can stand only once. The whole screen tested about 5,500 compounds, of which about 2,000 (36%) were called active. Roughly 18% stayed inconclusive and do not appear here. Cut-off read from the data, not from the text of the source: active = normalized growth mostly below about 0.91 (no sharp cut-off); inconclusive = no clear call, values can overlap the other calls; inactive = mostly above about 0.92. Some of the results follow.

Assay: chemical genetic growth profiling, strain panel (AID 1159580);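 note: tested at 20 µM; growth read once vehicle control cultures reached saturation at 30 °C; 1 = growth at the plate median or of vehicle wells; lower values mean less growth of the strain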
Conditions: S. cerevisiae deletion strains, growth OD

Measured: normalized growth

C#C[C@]1(O)CCC2C3CCC4=CC(=O)CC[C@@H]4C3CC[C@@]21C (some centres undefined)
inactive: locus YAL021C, strain ccr4, hits give low values 0.973 | locus YAL026C, strain drs2, hits give low values 0.967 | locus YAL030W, strain snc1, hits give low values 0.987 | locus YBL061C, strain skt5, hits give low values 0.989 | locus YBR009C, strain hhf1, hits give low values 0.985 | locus YBR021W, strain FUR4, hits give low values 0.978 | locus YBR023C, strain chs3, hits give low values 0.987 | locus YBR171W, strain sec66, hits give low values 0.969 | locus YBR229C, strain ROT2, hits give low values 0.997 | locus YBR231C, strain swc5, hits give low values 1 | locus YBR279W, strain paf1, hits give low values 0.994 | locus YCL011C, strain gbp2, hits give low values 0.984 | locus YCL016C, strain dcc1, hits give low values 1 | locus YCL029C, strain bik1, hits give low values 0.984 | locus YCL061C, strain MRC1, hits give low values 0.977 | locus YCL069W, strain vba3, hits give low values 0.968 | locus YCR088W, strain abp1, hits give low values 0.982 | locus YDL005C, strain med2, hits give low values 0.962 | locus YDL035C, strain GPR1, hits give low values 0.98 | locus YDL040C, strain nat1, hits give low values 0.984 | locus YDL074C, strain BRE1, hits give low values 0.988 | locus YDL101C, strain DUN1, hits give low values 0.995 | locus YDL134C, strain PPH21, hits give low values 0.975 | locus YDL185W, strain tfp1, hits give low values 0.98 | locus YDL192W, strain arf1, hits give low values 0.978 | locus YDR001C, strain nth1, hits give low values 0.981 | locus YDR069C, strain doa4, hits give low values 0.972 | locus YDR101C, strain arx1, hits give low values 0.97 | locus YDR137W, strain rgp1, hits give low values 0.892 | locus YDR150W, strain NUM1, hits give low values 1.01 | locus YDR159W, strain sac3, hits give low values 0.981 | locus YDR162C, strain NBP2, hits give low values 0.932 | locus YDR195W, strain ref2 1.01 | locus YDR297W, strain sur2, hits give low values 0.993 | locus YDR318W, strain mcm21, hits give low values 0.974 | locus YDR334W, strain swr1, hits give low values 0.977 | locus YDR335W, strain msn5, hits give low values 0.98 | locus YDR388W, hits give low values 0.975 | locus YDR392W, strain spt3, hits give low values 0.801 | locus YDR502C, strain sam2, hits give low values 0.957 | locus YEL003W, strain gim4, hits give low values 0.97 | locus YEL037C, strain rad23, hits give low values 0.966 | locus YEL061C, strain CIN8 (second series), hits give low values 0.967 | locus YEL061C, strain CIN8, hits give low values 0.995 | locus YER015W, strain faa2, hits give low values 0.974 | locus YER016W, strain bim1, hits give low values 0.98 | locus YER110C, hits give low values 0.982 | locus YER111C, strain swi4, hits give low values 0.988 | locus YER155C, strain BEM2 (second series), hits give low values 0.981 | locus YER155C, strain BEM2, hits give low values 0.999 | locus YER167W, strain BCK2, hits give low values 0.991 | locus YFR010W, strain ubp6, hits give low values 0.979 | locus YGL078C, strain dbp3, hits give low values 0.979 | locus YGL086W, strain mad1, hits give low values 0.991 | locus YGL167C, strain pmr1, hits give low values 0.972 | locus YGL173C, strain kem1, hits give low values 0.969 | locus YGL227W, strain vid30, hits give low values 0.984 | locus YGL240W, strain doc1, hits give low values 0.988 | locus YGL248W, strain PDE1, hits give low values 0.998 | locus YGL253W, strain hxk2, hits give low values 0.982 | locus YGR135W, strain pre9, hits give low values 0.986 | locus YGR229C, strain SMI1, hits give low values 0.948 | locus YGR252W, strain gcn5, hits give low values 0.978 | locus YHR013C, strain ard1, hits give low values 0.993 | locus YHR027C, strain rpn1, hits give low values 0.981 | locus YHR030C, strain SLT2, hits give low values 1 and 0.925 | locus YHR079C, strain IRE1 (second series), hits give low values 0.983 | locus YHR079C, strain IRE1, hits give low values 0.95 | locus YHR094C, strain hxt1, hits give low values 0.981 | locus YHR129C, strain ARP1, hits give low values 1.01 | locus YHR142W, strain chs7, hits give low values 0.952 | locus YHR200W, strain rpn10, hits give low values 0.986 | locus YIL066C, strain RNR3, hits give low values 0.99 | locus YIL073C, strain SPO22, hits give low values 0.9 | locus YIL125W, strain kgd1, hits give low values 0.986 | locus YIR030C, strain dcg1, hits give low values 0.984 | locus YJL092W, strain hpr5, hits give low values 0.976 | locus YJL095W, strain BCK1 (second series), hits give low values 0.99 | locus YJL095W, strain BCK1, hits give low values 0.932 and 0.954 | locus YJL115W, strain asf1, hits give low values 0.975 | locus YJL129C, strain trk1, hits give low values 0.919 | locus YJL134W, strain LCB3, hits give low values 0.995 | locus YJL154C, strain vps35, hits give low values 0.965 | locus YJL164C, strain tpk1, hits give low values 0.976 | locus YJL166W, strain qcr8, hits give low values 0.992 | locus YJL168C, strain set2, hits give low values 0.984 | locus YJL187C, strain SWE1 (second series), hits give low values 0.991 | locus YJL187C, strain SWE1, hits give low values 0.983 | locus YJR043C, strain POL32, hits give low values 1.01
